# From paper PMC4336329 (PLoS ONE, 2015)
# The campaign covered roughly 310,000 compounds. About 14,000 (4.5%) showed an effect of 50% or more. Effects have a minus sign here. The sample holds strong results, similar compounds and a random draw of the others, so the mix is not that of the screen.
# Biological target: human ether-à-go-go-related gene (hERG) potassium channel (human, UniProt Q12809)
# Assay: primary screen, population patch clamp on CHO cells stably expressing hERG; higher = less effect of the substance
# 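Also: peak tail current of the secondary pulse compared with the same well before compound.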
# human ether-à-go-go-related gene (hERG) potassium channel, sequence (Q12809 whole entry, looked up): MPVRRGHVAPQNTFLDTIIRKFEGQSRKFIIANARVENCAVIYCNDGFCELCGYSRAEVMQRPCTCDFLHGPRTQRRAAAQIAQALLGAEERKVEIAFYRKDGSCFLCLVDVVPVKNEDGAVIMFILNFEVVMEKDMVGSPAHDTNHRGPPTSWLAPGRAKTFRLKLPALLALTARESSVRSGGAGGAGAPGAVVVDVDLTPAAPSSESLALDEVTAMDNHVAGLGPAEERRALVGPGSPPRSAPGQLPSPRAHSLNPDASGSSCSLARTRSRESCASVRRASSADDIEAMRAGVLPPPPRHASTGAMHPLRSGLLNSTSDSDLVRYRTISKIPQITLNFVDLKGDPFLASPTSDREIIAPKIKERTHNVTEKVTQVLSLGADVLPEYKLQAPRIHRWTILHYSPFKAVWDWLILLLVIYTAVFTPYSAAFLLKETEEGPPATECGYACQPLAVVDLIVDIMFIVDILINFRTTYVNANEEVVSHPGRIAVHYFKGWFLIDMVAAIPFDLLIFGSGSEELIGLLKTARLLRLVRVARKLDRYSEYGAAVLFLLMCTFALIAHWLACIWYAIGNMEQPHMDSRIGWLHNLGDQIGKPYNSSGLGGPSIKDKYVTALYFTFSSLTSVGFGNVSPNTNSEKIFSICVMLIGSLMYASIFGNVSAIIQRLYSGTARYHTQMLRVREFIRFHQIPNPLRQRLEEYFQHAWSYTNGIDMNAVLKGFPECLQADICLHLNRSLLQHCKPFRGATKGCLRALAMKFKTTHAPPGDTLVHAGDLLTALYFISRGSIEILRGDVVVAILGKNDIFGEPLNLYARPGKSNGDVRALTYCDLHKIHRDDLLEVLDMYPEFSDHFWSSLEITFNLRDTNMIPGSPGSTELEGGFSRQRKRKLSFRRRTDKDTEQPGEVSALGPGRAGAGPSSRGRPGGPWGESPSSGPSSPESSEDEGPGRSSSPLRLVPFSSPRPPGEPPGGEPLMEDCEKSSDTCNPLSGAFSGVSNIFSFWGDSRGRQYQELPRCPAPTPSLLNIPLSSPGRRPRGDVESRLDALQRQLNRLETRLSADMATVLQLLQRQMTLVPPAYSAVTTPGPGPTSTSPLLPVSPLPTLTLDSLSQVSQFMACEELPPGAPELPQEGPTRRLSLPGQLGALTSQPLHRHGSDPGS
row,SMILES,"hERG current change (%, negative = inhibition) at 10uM"
1,COc1cc(/C=C/CN2CCN(Cc3ccc(C)o3)C(CCO)C2)ccc1O (stereo not drawn),-6.62%
2,Cc1cccn2c(=O)c3cc(S(=O)(=O)c4ccc(Br)cc4)c(=N)n(C4CCCCC4)c3nc12,18.6%
3,CCOC(=O)C1CCN(CC(O)COCc2ccc(Cl)cc2)CC1.Cl (stereo not drawn),-79.2%
4,Cc1sc2ncnc(SCC(=O)N3CCN(C(=O)c4ccco4)CC3)c2c1C,-70.1%
5,CCOC(=O)c1c(NC(=O)COC(=O)CCOc2ccc(OCC)cc2)sc(C(=O)N(C)C)c1C,-8.87%
6,CCCCOC(=O)C1=C(C)NC(=O)NC1c1ccccc1 (stereo not drawn),6.12%
7,Cn1nnc2c[n+](CC(=O)c3ccc(Cl)cc3)cc(Br)c21.[Br-],-24.7%
8,O=C(Nc1ccccc1Cl)C1CCN(S(=O)(=O)c2cccc3nonc23)CC1,16%
9,O=C(CCc1nnc2n(Cc3ccc(F)cc3)c(=O)c3ccccc3n12)N1CCN(c2ccccn2)CC1,-79.2%
10,Cc1ccc(N2CCN(C(=O)c3cccs3)CC2)cc1C,2.97%
11,CC(C)(C)S(=O)(=O)c1ccc(S(=O)(=O)C(C)(C)C)s1,22.8%
12,COc1cc(CN2CCN(Cc3ccc(C)cc3)C(CCO)C2)cc(OC)c1O (stereo not drawn),-51.6%
13,Cc1cc(NC(=O)C2CCCCC2)nc2c1c(=O)oc1ccccc12,3.61%
14,COc1ccc(N2CCN(C(=O)CCc3c[nH]c4ccccc34)CC2)cc1,-10.2%
15,Cc1ccc(-n2cc(CN3CCN(Cc4nccn4C)CC3)c(-c3cccc(C)c3)n2)cc1,-62.7%
16,CC(C)C(NC(=O)C1CCCCC1)C(=O)Nc1ccncc1 (stereo not drawn),9.18%
17,Cc1cccc(-n2c(-c3ccccc3)c[nH]c2=S)c1C,14.6%
18,C/C=C(\C)C(=O)NCCN1C2=NC[C@H](Cc3ccc(O)cc3)N2C[C@H]1Cc1ccc(O)cc1,16.5%
19,CNc1oc(-c2ccc(Cl)cc2)nc1C#N,-4.17%
20,CC(=O)N1c2ccccc2C(C)(C)C2CCC(C)CC21 (stereo not drawn),-8.9%
21,CCC(C)NCCOCCOc1ccc(C)cc1Br.O=C(O)C(=O)O (stereo not drawn),-41%

row,SMILES,"hERG current change (%, negative = inhibition) at 10uM"
1,COc1cc(CN2CCN(C(=O)Cc3ccccc3)CC2)cc(OC)c1OC.O=C(O)C(=O)O,-0.522%
2,CCOc1ccc(C(=O)c2nc3c(n2O)CCCC3)cc1,18.5%
3,CC(=O)c1cccc(CN2CCN(CCc3ccccc3)C(CCO)C2)c1 (stereo not drawn),-53.3%
4,COc1ccc(-n2ncc3c2CC(C)(C)CC3NC(=O)Cc2nonc2C)cc1 (stereo not drawn),3.4%
5,O=C(Nc1cccc(-n2cccn2)c1)C1CCCN(Cc2ccccc2F)C1 (stereo not drawn),-30.4%
6,CN(CC(=O)Nc1ccc2c(c1)OCO2)S(=O)(=O)c1ccc(F)cc1,-4.45%
7,Cc1cccc(OCC(=O)N2CCOCC2)c1,15.5%
8,CS(=O)(=O)c1nc(S(=O)(=O)c2ccc(Cl)cc2)c(N2CCC(O)CC2)s1,-13.9%
9,CC1CCCN(CCCNC(=O)c2ccc(CS(=O)(=O)Cc3cccc(Cl)c3)o2)C1 (stereo not drawn),-40.7%
10,Cc1nnsc1Sc1ccccc1C(=O)O,8.3%
11,O=C(CCOc1ccccc1)OCC(=O)c1cc2ccccc2o1,-10.3%
12,CCOc1ccccc1NC(=O)CSc1nnc2ccc(-c3ccccn3)nn12,2.41%
13,CCOC(=O)c1c(CSc2ccccc2)oc2cc(Br)c(O)c(CN(C)C)c12.Cl,8.53%
14,COc1ccc(-c2nnc(SCC(=O)N3CCOCC3)o2)cc1,-1.92%
15,O=C(NCc1ccncc1)c1cccc(F)c1,0.361%
16,COc1cc(/C=N/NC(=O)CCN2CCN(Cc3ccccc3)CC2)cc(OC)c1OC,-29.2%
17,CC(=O)Nc1ccc(OCC(O)CN2CCN(c3ccccc3Cl)CC2)cc1 (stereo not drawn),-50.2%
18,CCc1nc(N2CCN(C(=O)c3ccco3)CC2)c(C#N)c2c1COC(C)(C)C2,-52.1%
19,CCCCCCCNC(=O)C1(CC2CC(c3cccc(Br)c3)=NO2)CCNCC1 (stereo not drawn),-70.3%
20,Clc1ccc2c(NNc3ccccc3Cl)ccnc2c1,7.9%
21,CCCC(=O)N1CCN(Cc2ccc3c(c2)OCO3)CC1,-3.83%

row,SMILES,"hERG current change (%, negative = inhibition) at 10uM"
1,COc1cc2c(cc1OC)CN(CC(=O)Nc1ccccc1C(=O)NC1CC1)CC2,-24.5%
2,CNCCCC1c2ccccc2C=Cc2ccccc21.Cl,13.2%
3,CCn1c(SCC(=O)N(Cc2ccccc2)C2CCS(=O)(=O)C2)nc2ccccc2c1=O (stereo not drawn),-61%
4,COc1cccc(-c2ccc(NC(=O)C3CCCN(CCCn4cccn4)C3)cc2)c1 (stereo not drawn),-64.1%
5,CN(C)CC#CCC(O)(c1ccccc1)c1ccccc1,-2.15%
6,CC1CCN(c2ccccc2NC(=S)NC(=O)c2cccs2)CC1,-50.2%
7,O=C(COc1ccc(/C=C\[N+](=O)[O-])cc1)N1CCOCC1,-17.7%
8,O=C1C=C(NCc2ccccc2)C2(CCCCC2)O1,0.0967%
9,O=C1CCCc2c1cc(C(=O)Nc1ccc(Br)cn1)c(=O)n2-c1ccccc1,-2.93%
10,O=C(N/N=C/c1c(O)n(-c2ccccc2)c(=O)[nH]c1=O)c1ccncc1,16.2%
11,CC(C)n1nc(C(=O)OCn2nnc3ccccc3c2=O)c2ccccc2c1=O,10.2%
12,O=C1/C(=C\c2ccco2)SC(=S)N1Cc1ccccc1,10.8%
13,O=C(NCc1ccc(F)cc1Cl)C1CCN(S(=O)(=O)N2CCC3(CC2)OCCO3)CC1,-13.9%
14,Cc1ccc(C(=O)N/C(=C\c2ccco2)C(=O)NCCN2CCCCC2)cc1C,-60.1%
15,CN(CC(=O)Nc1ccc(Cl)c(Cl)c1)C(=O)/C=C/c1ccc(F)cc1,1.66%
16,CN1CCN(c2ccccc2NC(=O)c2cccs2)CC1,-47.5%
17,C=CCn1c(SCC(=O)O)nnc1-c1cccs1,0.617%
18,COc1ccc(CCC(C)NCc2cccc(Br)c2)cc1 (stereo not drawn),-64.6%
19,CCOC(=O)CNC(=O)CSc1nnc(Cn2cnc3ccccc32)n1C,-0.389%
20,Nc1c2c(nc3ccc(Br)cc13)N(C1CCCCC1)CC2.O=C(O)C(=O)O,-70.1%
21,COc1ccccc1NC(=O)c1cnc(SC)nc1,19.2%

row,SMILES,"hERG current change (%, negative = inhibition) at 10uM"
1,CCc1nc(N2CCCCC2)c2oc3ccccc3c2n1.Cl,6.57%
2,CCCCc1ccc(NC(=O)CSc2nnc(C)c(=O)n2N)cc1,-23.9%
3,CCC1CSC(Nc2ccc(C(=O)/C=C/c3cccc(C)c3)cc2)=N1 (stereo not drawn),14.4%
4,O=C(N/N=C/c1cc([N+](=O)[O-])ccc1O)C12CC3CC(CC(C3)C1)C2,8.39%
5,O=C(Nc1ccc2c(c1)OCO2)c1nn(-c2ccccc2)c(=O)c2ccccc12,11%
6,C(=N\N(Cc1ccccc1)c1ccccc1)/c1ccco1,-11.5%
7,COc1ccc(-c2[nH]ncc2/C=N/NC(=O)c2ccncc2)c(OC)c1,13.8%
8,COc1ccc(N2CCN(C(=O)COc3ccc4ccccc4c3)CC2)cc1,5.36%
9,O=[N+]([O-])c1ccc2c(c1)C(c1ccccc1)=NCCN2,-69.1%
10,CCCCc1cc(=O)oc2c(C)c(OCC(=O)N3C[C@H]4C[C@@H](C3)c3cccc(=O)n3C4)ccc12,-60%
11,Cc1cc(C(=O)N2CCCC(N3CCN(c4ccc(F)cc4)CC3)C2)c(C)o1 (stereo not drawn),-59.1%
12,O=C1C2ON(c3ccccc3)C(c3cccnc3)C2C(=O)N1c1ccccc1 (stereo not drawn),18.1%
13,CCOC(=O)c1cnc2ccccc2c1Nc1ccc2c(c1)OCCO2,-12.3%
14,CC(NC(=O)c1ccc(F)cc1Cl)C1CC2CCC1C2 (stereo not drawn),4.99%
15,FC(F)(F)c1nnc2ccc(Sc3ccccn3)nn12,17.1%
16,Cc1noc(C)c1COc1ccc(C(=O)N(C)CCOc2ccccc2)cc1,-26.2%
17,O=C(O)c1ccc(NC(=S)NC(=O)C(c2ccccc2)c2ccccc2)cc1,-6.52%
18,O=C(NCCCNc1ccnc2cc(Cl)ccc12)c1ccccc1F,-72.4%
